Screens as filed in PubChem.
In the library only some 2.9% were active in any assay of this set; here they are far more common.
S2 tox: Viability Counterscreen for Primary qHTS for Inhibitors of ATXN expression; S2 cells (HEK-293 line with an ATXN2-luciferase reporter) viability, CellTiter-Fluor protease fluorescence, 24 h; 400,000 tested, 0.49% active; Potency, µM (titrated, usually from 56.7 µM), hits mostly cytotoxic; also: nearly all actives have a fitted effect of over 40% in size
A549 tox-1: Nrf2 qHTS screen for inhibitors: counterscreen for cytotoxicity | A549 ARE-Fluc cells, CellTiter-Fluor viability, 18-24 h | Potency, µM (top dose mostly 46 µM), without a hit: top-dose activity change, negative = cytotoxicity, hits mostly inhibitors | 390,000 tested, 0.16% active | AID 504648, 2011; also: % is scaled to controls: 0 for no effect and ±100 for the full control effect
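A549 ARE_Fluc cells in 5% FBS OPTI-MEM were exposed to compounds in concentration-response for 18-24 h at 37 deg C. Viability was read by CellTiter-Fluor fluorescence (Ex 405/Em 525) after 30 min, before the luciferase read.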
ATXN2 expr inh: Primary qHTS for Inhibitors of ATXN expression; HEK-293 ATXN2-luciferase reporter, luminescence, 24 h; Potency, µM (titrated, usually from 57 µM), inactives show at the highest dose activity change, negative = inhibition, hits mostly inhibitors; 360,000 tested, 0.72% active; also: % is scaled to controls: 0 for no effect and ±100 for the full control effect; nearly all actives have a fitted effect of over 55% in size
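qHTS (up to 57 uM final) was run with 24 h compound exposure of reporter cells at 37 °C. Each well was multiplexed: SteadyGlo luminescence measured ATXN2-luciferase expression after a fluorogenic Gly-Phe-AFC viability readout (25 uM final).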
Nrf2 ARE act: qHTS of Nrf2 Activators; 410,000 tested, 0.31% active; AREc32 ARE-luciferase reporter (MCF7-derived line), luminescence, 24 h; Potency, µM (top dose mostly 46.1 µM), for the others: at the top dose activation, most hits filed as activators; also: % of control where 0% means no effect; nearly all actives have a fitted effect of over 65% in size
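ARE-driven firefly luciferase activity in AREc32 cells measured after a 24 hr compound exposure at 37 deg C, using Steady-Glo reagent and a 30 min room-temperature hold.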
Nrf2 inh: Nrf2 qHTS screen for inhibitors; 360,000 tested, 2.1% active; A549 ARE-Fluc reporter, luciferase luminescence, 18-24 h; Potency, µM (titrated, usually from 46 µM), for inactives: at the highest dose activity change, negative = inhibition, usual class: inhibitors; AID 504444, 2011; also: % is scaled to controls: 0 for no effect and ±100 for the full control effect; nearly all actives have a fitted effect of over 60% in size
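Concentration-response testing used A549 ARE_Fluc cells at 5000 cells/well. Following an 18-24 h compound incubation, viability was read by fluorescence (Ex 405/Em 525) and luciferase output by luminescence.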
FLuc enzyme inh: Nrf2 qHTS screen for inhibitors: Purified Fluc Biochemical Counterscreen for Hit Validation; shares compounds with Nrf2 inh; purified firefly luciferase, luminescence inhibition; Potency, µM (titrated, usually from 57.5 µM), for the others: at the top dose activity change, negative = inhibition, usual class: inhibitors; 1,400 tested, 4% active; also: % is scaled to controls: 0 for no effect and ±100 for the full control effect; nearly all actives have a fitted effect of over 65% in size
Target sequence (P08659 whole entry, looked up): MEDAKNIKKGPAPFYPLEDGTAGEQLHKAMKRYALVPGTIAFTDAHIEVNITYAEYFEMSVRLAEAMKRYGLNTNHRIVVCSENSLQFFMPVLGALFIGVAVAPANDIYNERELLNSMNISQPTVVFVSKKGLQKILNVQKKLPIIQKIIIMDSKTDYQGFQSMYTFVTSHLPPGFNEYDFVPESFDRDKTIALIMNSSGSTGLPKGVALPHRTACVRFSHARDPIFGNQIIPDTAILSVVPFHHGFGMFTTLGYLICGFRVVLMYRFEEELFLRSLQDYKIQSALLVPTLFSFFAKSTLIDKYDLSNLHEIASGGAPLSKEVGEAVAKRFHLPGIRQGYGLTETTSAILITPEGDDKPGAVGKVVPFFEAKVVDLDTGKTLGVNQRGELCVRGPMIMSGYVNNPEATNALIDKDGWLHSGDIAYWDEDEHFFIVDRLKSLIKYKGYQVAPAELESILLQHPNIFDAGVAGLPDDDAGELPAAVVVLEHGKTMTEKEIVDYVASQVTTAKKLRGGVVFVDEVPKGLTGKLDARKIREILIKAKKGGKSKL
A549 tox-2: Nrf2 qHTS screen for inhibitors: A549 ARE-Fluc Cytotoxicity Counterscreen for Hit Validation. shares compounds with Nrf2 inh. A549 ARE-Fluc cells, cytotoxicity counterscreen. Potency, µM (series often up to 46.1 µM), inactives show at the highest dose activity change, negative = cytotoxicity, usual class: inhibitors. 1,400 tested, 2% active. AID 720523, 2013;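 also: cells exposed to compounds for 18 to 24 hours; % is scaled to controls: 0 for no effect and ±100 for the full control effect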
ARE-Fluc inh: Nrf2 qHTS screen for inhibitors: Nrf2 A549 ARE-Fluc Confirmation Assay for Hit Validation; 1,400 tested, 74% active; AID 720524, 2013; shares compounds with Nrf2 inh; A549 ARE-firefly luciferase reporter, luminescence; Potency, µM (titrated, usually from 46.1 µM), inactives show at the highest dose activity change, negative = inhibition, actives largely listed as inhibitors; also: % is scaled to controls: 0 for no effect and ±100 for the full control effect; nearly all actives have a fitted effect of over 65% in size
* marks the source's active call; other numbers are inactive results; i = inactive; ? = inconclusive; nt = no result given; [ ] = another dose, or the depositor's remark. Calls follow the shape of the dose curve; as a rule, active = well fitted curve in the direction sought with a large enough effect; inconclusive = small, poorly fitted or top-dose-only effect, or another doubt; inactive = no such curve, though single readings can be large; an effect the other way counts as inactive or inconclusive. Potency is read from the fitted curve at half-maximal effect.

SMILES	S2 tox	A549 tox-1	ATXN2 expr inh	Nrf2 ARE act	Nrf2 inh	FLuc enzyme inh	A549 tox-2	ARE-Fluc inh
CCN(CC)S(=O)(=O)c1ccc(NC(=O)c2ccc(N3CCCC3=O)cc2)cc1	i	-15.8%	-19.3%	-0.2%	1.46µM*	-1.1%	-5.5%	7.31µM*
Cc1[nH]c(=O)c(C(=O)c2cc(Cl)ccc2O)cc1C(=O)O	i	-17.9%	31.6%	0.4%	?	nt	nt	nt
O=C(NCCC1=CCCCC1)c1ccc(=O)oc1	i	-19.4%	-4.1%	13.4%	?	nt	nt	nt
O=c1[nH]c2ccc(S(=O)(=O)Nc3ccc(-c4nnc5n4CCCCC5)cc3)cc2o1	i	-1.7%	7.7%	-0.7%	17.8%	nt	nt	nt
COc1cccc(Oc2cnc(N)nc2-c2ccc(OC)cc2O)c1	i	-7.6%	-9.6%	2.0%	?	nt	nt	nt
Cc1ccc(CCNC(=O)c2ccc3c(=O)n(-c4ccccc4)c(=O)[nH]c3c2)cc1	?	-23.4%	-4.2%	0.6%	-0.7%[9.27 µM]	nt	nt	nt
Cc1ccc(/C=C2/SC(=S)N(CCCC(=O)Nc3ccc(O)cc3)C2=O)cc1	?	?	2.51µM*	2.5%	9.2µM*	?	?	13µM*
Cc1ccc(S(=O)(=O)N(C)C)cc1NC(=O)COC(=O)C1CC1	i	1.3%	3.6%	0.4%	0.5%	nt	nt	nt
O=C(O)Cn1nc2c3c(cccc3c1=O)-c1ccccc1-2	i	-1.3%	6.0%	-0.3%	-22.2%	nt	nt	nt
C#CC[N+](CC)(CC)CC#Cc1ccccc1	i	-2.1%	-13.5%	0.1%	?	nt	nt	nt
CC(=O)Sc1nc(-c2ccccc2)[nH]c1S(=O)(=O)c1ccc(C)cc1	i	-3.5%	6.6%	1.5%	7.3%	nt	nt	nt
CC(=O)c1ccc(N2CCN(C(=S)Nc3ccc(Oc4ccccc4)cc3)CC2)cc1	i	?	?	1.7%	6.51µM*	-9.1%	-0.7%	8.2µM*
CCC(=O)N1CCc2cc(S(=O)(=O)NCCN3CCCCC3CC)ccc21 (stereo not drawn)	i	8.7%	-4.2%	-0.7%	1.9%	nt	nt	nt
Nc1ccc(-c2cc3ccccc3c(=O)o2)cc1	i	-0.6%	?	6.0%	?	1.51µM*	-3.4%	2.31µM*
CCn1cc(C(=O)NC(C)C23CC4CC(CC(C4)C2)C3)cn1 (stereo not drawn)	i	1.7%	-2.4%	-0.3%	4.3%	nt	nt	nt
C/C(=N\NC(=O)c1cc(-c2cccc([N+](=O)[O-])c2)n[nH]1)c1ccccc1O	i	?	?	-1.2%	9.2µM*	-13.5%	-3.2%	?
CCOc1cc(S(=O)(=O)NCc2ccncc2)ccc1Cl	i	-10.5%	-21.3%	-0.2%[9.22 µM]	1.03µM*	-1.4%	-0.6%	1.3µM*
Cc1cccc(C(=O)Nc2ccnc(-c3ccncc3)n2)c1	i	?	nt	-0.2%	2.59µM*	-2.6%	0.7%	-24.3%
O=C(NNc1ccnc2cc(Cl)ccc12)C1CCCCC1	i	-17.3%	?	0.6%	3.26µM*	?	-13.1%	2.59µM*
Cc1cc(NC(=O)c2cc(-c3ccc(F)cc3)on2)nn1Cc1ccc(Cl)cc1	nt	-13.7%	nt	-0.5%	6.51µM*	-0.3%	-10.2%	2.91µM*
Cc1nc2ccc(NS(=O)(=O)c3ccc4c(c3)OCCO4)cc2s1	?	-25.2%	-20.7%	3.4%	2.91µM*	-1.6%	-1.2%	6.51µM*
CN1CCN(S(=O)(=O)c2ccc(CNC(=O)c3ccccc3)s2)CC1	i	1.3%	-3.4%	0.3%	6.5%	nt	nt	nt
C[C@H](CO)N1C[C@H](C)[C@@H](CN(C)Cc2ccc(C(=O)O)cc2)Oc2c(NC(=O)Cc3ccccc3)cccc2C1=O	i	2.7%	8.3%	0.0%	-12.9%	nt	nt	nt
COc1ccc(CNC(=O)c2cccc(N3CCCS3(=O)=O)c2)cc1OC	nt	-10.4%	nt	-0.9%	2.59µM*	-1.3%	-0.5%	?
O=C(Oc1ccc[nH]c1=O)c1cc([N+](=O)[O-])cc([N+](=O)[O-])c1	i	1.1%	nt	2.3%	-51.7%	nt	nt	nt
SMILES	S2 tox	A549 tox-1	ATXN2 expr inh	Nrf2 ARE act	Nrf2 inh	FLuc enzyme inh	A549 tox-2	ARE-Fluc inh
COc1ccc(C(=O)C2CCCN(Cc3cnc(N4CCOCC4)s3)C2)c(OC)c1 (stereo not drawn)	i	?	-29.6%	4.0%	9.2µM*	1.6%	-8.5%	-12.1%
Cc1onc(-c2ccccc2)c1C(=O)c1c[nH]c(C(=O)NCCCN2CCOCC2)c1	i	14.2%	nt	0.2%	6.9%	nt	nt	nt
COc1ccc(S(=O)(=O)N(C(=O)c2ccncc2)c2ccc3oc(C)c(C(C)=O)c3c2)cc1	nt	0.0%	nt	0.5%	5.8µM*	-2.1%	0.0%	?
COc1cccc(-c2cc(C(=O)Nc3cc(C)n(Cc4ccc(Cl)cc4)n3)no2)c1	i	?	-34.5%	-0.2%	?	-3.6%	-8.7%	7.31µM*
CCOC(=O)OCC(=O)C1(O)CCC2C3CCC4=CC(=O)CCC4(C)C3C(O)CC21C (stereo not drawn)	?	-6.3%	5.4%	3.6%	0.206µM*	1.4%	3.7%	nt
Cc1oc2ccc(O)c(CN3CCCC3)c2c1C(=O)Nc1ccccc1	i	14.0%	-12.0%	3.6%	15.4%	nt	nt	nt
Cc1ccc(C)c(S(=O)(=O)NCc2ccncc2)c1	?	-12.0%	-15.9%	-0.6%	?	nt	nt	nt
CC1(C)CC(=O)C(N=Nc2cccc([N+](=O)[O-])c2)=C(O)C1	i	-12.4%	1.3%	24.8%	-11.3%	nt	nt	nt
CCOC(=O)COn1c(-n2nc(C)cc2C)nc2ccccc2c1=O	i	3.2%	-18.2%	0.3%	12.7%	nt	nt	nt
CN(C)c1ccc(CNC(=O)C2CCCN(S(=O)(=O)c3ccc4c(c3)CCCC(=O)N4)C2)cc1 (stereo not drawn)	nt	-0.4%	nt	-0.6%	5.8µM*	-9.9%	-0.5%	?
Cc1ccc(NC(=O)ON=C2CCCC2)cc1	i	?	18.1%	3.1%	?	nt	nt	nt
CC(=O)N1CCc2cc(S(=O)(=O)CCC(=O)N3CCN(c4cccc(C)c4C)CC3)ccc21	i	-3.8%	-2.9%	0.1%	?	nt	nt	nt
COc1ccc(-n2c(-c3ccc(Br)cc3)c[n+]3c2CCC3)cc1	?	-13.0%	?	-0.6%	4.61µM*	0.7%	-0.5%	-35.8%
CCC(=O)Nc1ccc(Cl)c(NC(=O)c2cccnc2)c1	i	3.4%	-0.6%	-0.3%	1.7%	nt	nt	nt
CC(C)n1c(CN(C)Cc2ccccc2)nc2c1c(=O)n(C)c(=O)n2C	?	-17.5%	?	-0.5%	0.461µM*	1.9%	-3.2%	4.11µM*
